Measured values published in PubChem BioAssay (Tox21).
Inconclusive results are not listed. Where a call stands in place of a potency, no number is given. Values without a mark were called inactive. Calls of active or inactive are those of the source. Unless noted, calls come from the whole dose curve; as a rule, active = well fitted curve in the direction sought with a large enough effect in the repeat runs; inconclusive = weak or mixed curves; inactive = no such curve, though single readings can be large; an effect the other way counts as inactive or inconclusive.

Experiments:
[1] = qHTS assay to identify small molecule agonists of the vitamin D receptor (VDR) signaling pathway - cell viability counter screen (AID 743224); note: nearly all actives have a fitted effect of over 50% in size; note: potency is the fitted concentration of half-maximal effect
Summary of the method: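 VDR-bla cells, 4 h after plating, exposed to compounds for 16 h at 37C; viability then read in the same wells as CellTiter-Glo luminescence after 30 min at room temperature, following the bla FRET read.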

[2] = qHTS assay to identify small molecule agonists of the NFkB signaling pathway (AID 1159509; active = well fitted curve in the direction sought with a large enough effect in the signal ratio in the repeat runs, not every such curve was filed as active; the % refers to the signal ratio; note: potency is the fitted concentration of half-maximal effect)
Summary of the method: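 ME-180 NFkB-bla, 2,000 cells/well, overnight plating; cpd pinned in DMSO, 5 h 37 C; B/G FRET substrate 1.5 h RT; ex 405, em 460/530 nm.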

[3] = qHTS assay to identify small molecule agonists of the NFkB signaling pathway - cell viability counter screen (AID 1159515; calls by dose curve; note: nearly all actives have a fitted effect of over 55% in size)
Summary of the method: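 NFkB-bla ME-180 cells, 2,000/well, plated overnight at 37 C; compound added for 5 hr at 37 C. Viability read in the same wells as the bla reporter, by CellTiter-Glo luminescence after 30 min at room temperature.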

[4] = qHTS assay to identify small molecule antagonists of the retinoid-related orphan receptor gamma (ROR-gamma) signaling pathway - cell viability counter screen (AID 1159520); note: nearly all actives have a fitted effect of over 50% in size; note: potency is the fitted concentration of half-maximal effect
Summary of the method: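 Tet-on ROR gamma CHO cells (1,000/well) were plated 4 hr, given compounds in DMSO for 2 hr at 37 C, then induced with 1 uM final doxycycline for 16 hr. Viability was read as ATP by CellTiter-Glo luminescence after 30 min.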

[5] = target: Nuclear receptor ROR-gamma (Homo sapiens) (UniProt P51449); test: qHTS assay to identify small molecule antagonists of the retinoid-related orphan receptor gamma (ROR-gamma) signaling pathway (AID 1159521; note: nearly all actives have a fitted effect of over 50% in size; note: potency is the fitted concentration of half-maximal effect)
Summary of the method: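 CHO cells expressing RORγ under a TET-on promoter, luciferase under RORE control. Dox 1 uM final, 16 h; compounds added 2 h prior. Luminescence decrease measured.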

[6] = qHTS assay to identify small molecule agonists of the AP-1 signaling pathway - cell viability counter screen (AID 1159525; calls by dose curve; note: nearly all actives have a fitted effect of over 55% in size)
Summary of the method: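 ME-180 AP-1-bla, 2500 cells/well, Opti-MEM + 0.5% dialyzed FBS; overnight 37 °C; cpd 15-pt titration, 5 h 37 °C; CellTiter-Glo 30 min RT; luminescence read; normalised to TOAB and DMSO controls.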

[7] = qHTS assay to identify small molecule agonists of the RXR signaling pathway - cell viability counter screen (AID 1159529); note: nearly all actives have a fitted effect of over 50% in size; note: potency is the fitted concentration of half-maximal effect
Summary of the method: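 Same-well viability check after the LiveBLAzer FRET read: CellTiter-Glo added, luminescence measured after 30 min at room temperature. Reporter HEK 293T cells had been treated with compounds for 16 hr following a 5 hr preincubation.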

[8] = qHTS assay to identify small molecule antagonists of the retinoic acid receptor (RAR) signaling pathway (AID 1159552; note: nearly all actives have a fitted effect of over 50% in size; note: potency is the fitted concentration of half-maximal effect)
Summary of the method: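 Readout: luciferase luminescence, 30 min post-reagent at RT. Setup: C3RL4 RARE reporter cells, compounds plus retinol 1 uM final, 6 hr incubation at 37 C and 5% CO2.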

[9] = qHTS assay to identify small molecule agonists of the AP-1 signaling pathway (AID 1159526; calls by dose curve; note: potency is the fitted concentration of half-maximal effect)
[10] = qHTS assay to identify small molecule antagonists of the retinoid acid receptor (RAR) signaling pathway - cell viability counter screen (AID 1159551); note: nearly all actives have a fitted effect of over 35% in size; note: potency is the fitted concentration of half-maximal effect
Summary of the method: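 C3RL4 RARE-luciferase cells, 1,000/well, incubated overnight, then dosed with compound plus 1 uM retinol (final). After 6 hr at 37 C, viability read by CellTiter-Glo ATP luminescence following 30 min at room temperature.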

[11] = qHTS assay to identify small molecule agonists of the retinoic acid receptor (RAR) signaling pathway (AID 1159553); details: C3RL4 RARE luciferase reporter, agonist, 6 h; activation: at 73.3 µM (top of the series)
Summary of the method: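 C3RL4 RARE-luciferase cells were seeded at 1,000/well and grown overnight at 37 C, then exposed to compounds for 6 hr at 37 C, 5% CO2. Luciferase reagent was added and luminescence was read after 30 min at room temperature.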

[12] = qHTS assay to identify small molecule antagonists of the vitamin D receptor (VDR) signaling pathway - cell viability counter screen (AID 743225); note: nearly all actives have a fitted effect of over 50% in size
Summary of the method: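 Luminescent cell viability (CellTiter-Glo) in VDR-bla HEK 293T cells after 16 h compound exposure at 37C in the presence of 3 nM final 1-alpha,25-dihydroxy vitamin D3.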

[13] = target: Retinoic acid receptor RXR-alpha (Homo sapiens) (UniProt P19793); test: qHTS assay to identify small molecule agonists of the RXR signaling pathway (AID 1159527; calls by dose curve; note: nearly all actives have a fitted effect of over 35% in size)
Chain of Retinoic acid receptor RXR-alpha (Homo sapiens) (P19793 whole entry, looked up): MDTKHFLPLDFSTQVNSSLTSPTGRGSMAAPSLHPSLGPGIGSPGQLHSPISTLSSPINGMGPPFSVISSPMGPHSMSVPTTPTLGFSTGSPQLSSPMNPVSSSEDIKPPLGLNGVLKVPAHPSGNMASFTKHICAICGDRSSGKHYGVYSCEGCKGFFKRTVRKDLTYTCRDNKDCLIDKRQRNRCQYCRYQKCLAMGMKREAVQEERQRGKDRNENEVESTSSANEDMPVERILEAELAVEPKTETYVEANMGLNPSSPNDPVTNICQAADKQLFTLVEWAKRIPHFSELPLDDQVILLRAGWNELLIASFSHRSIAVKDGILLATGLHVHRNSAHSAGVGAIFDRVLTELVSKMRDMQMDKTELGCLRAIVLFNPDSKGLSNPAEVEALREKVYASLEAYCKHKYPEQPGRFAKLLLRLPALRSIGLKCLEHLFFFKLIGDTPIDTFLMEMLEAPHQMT
Summary of the method: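 Beta-lactamase reporter assay, agonist format. Engineered HEK 293T line, charcoal-stripped FBS at 2%, overnight (16 hr) exposure, fluorescence at 460 and 530 nm after 405 nm excitation.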

[14] = qHTS assay to identify small molecule agonists of the endoplasmic reticulum stress response signaling pathway - cell viability counter screen (AID 1159517; calls by dose curve)
Summary of the method: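 CellTiter-Glo was added to wells already read for beta-lactamase FRET, and luminescence was recorded 30 min later. Cells: ESRE-bla HeLa, 1,500 per well, compound exposure 5 hr at 37 C.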

[15] = qHTS assay to identify small molecule agonists of the endoplasmic reticulum stress response signaling pathway (AID 1159516; active = well fitted activation curve with a large enough effect in the signal ratio in the repeat runs, not every such curve was filed as active; the % refers to the signal ratio)
Summary of the method: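 CellSensor ESRE-bla HeLa cells, 1,500 per well, plated overnight, then exposed to compounds for 5 hr at 37 C. Beta-lactamase reporter read with LiveBLAzer B/G FRET substrate after 2 hr at room temperature, 405 nm excitation, 460 and 530 nm emission.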

Compound | Potency [1] | Potency [2] | Potency [3] | Potency [4] | Potency [5] | Potency [6] | Potency [7] | Potency [8] | Potency [9] | Potency [10] | Potency [11] | Potency [12] | Potency [13] | viability change, negative = cytotoxic [6] | activation [9] | Potency [14] | Potency [15]
COC(=O)c1nc(Cl)c(Cl)nc1N | 11.9 µM (active) | 15.1 µM (active) | inactive | 13.3 µM (active) | 3.76 µM (active) | inactive | 13.4 µM (active) | 11.9 µM (active) |  |  |  |  |  |  |  |  | 
C=C(C)[C@@H]1CCC2=CCC[C@@H](C)[C@]2(C)C1 |  | inactive | inactive | inactive |  | inactive |  |  | inactive | inactive | inactive |  |  |  |  |  | 
CC1(C)[C@@H](OC(=O)CCC(=O)O)CC[C@]2(C)[C@H]3C(=O)C=C4[C@@H]5C[C@@](C)(C(=O)O)CC[C@]5(C)CC[C@@]4(C)[C@]3(C)CC[C@@H]12 | inactive | inactive | inactive | inactive | inactive | inactive | inactive | inactive |  | inactive | inactive | inactive |  |  |  |  | 
CC(CO)CO | inactive | inactive | inactive | inactive | inactive | inactive | inactive | inactive | inactive | inactive | inactive | inactive | inactive |  |  |  | 
CC(C)C=O | inactive | inactive | inactive | inactive | inactive |  | inactive | inactive | inactive | inactive | inactive | inactive |  |  |  |  | 
OC(CCN1CCCC1)(c1ccccc1)C1CCCCC1 (configuration not stated) | inactive | inactive | inactive | inactive | inactive |  | inactive |  |  | inactive | inactive | inactive | inactive |  |  |  | 
Cc1cc(=O)c2c(O)c3c(O)cc(=O)c4c3c3c(cc(O)c1c23)C(C)(C)C=4O | 0.731 µM (active) | inactive | inactive | 1.64 µM (active) | 0.82 µM (active) |  |  |  |  |  |  |  |  | 5.76% [at 15.8 µM] | -0.228% [at 15.8 µM] |  | 
CCOc1cccc(-n2cc(C(=O)N3CCN(c4cc(C(=O)O)c5ccccc5c4)CC3)nc2-c2ccc(C)cc2)c1 |  | inactive | inactive |  |  |  | inactive | inactive |  | inactive | inactive |  |  |  |  | inactive | 
CC=C(Cl)Cl |  | inactive | inactive | inactive | inactive | inactive | inactive | inactive | inactive | inactive | inactive | inactive | inactive |  |  |  | 
CCCCC(CC)COP(=O)(O)O (configuration not stated) | inactive | inactive | inactive | inactive | inactive |  | inactive | inactive | 39.6 µM (active) | inactive | inactive | inactive |  |  |  |  | 
CCC1NC(=O)c2cc(S(N)(=O)=O)c(Cl)cc2N1 (configuration not stated) | inactive | inactive | inactive | inactive | inactive | inactive | inactive |  | inactive | inactive |  | inactive | inactive |  |  |  | 
CC(=O)OCCN(CCOC(C)=O)c1ccc(N=Nc2ccc([N+](=O)[O-])cc2C#N)cc1 | inactive | inactive | inactive |  | inactive | inactive | inactive | inactive | inactive | 48.6 µM (active) |  |  |  |  |  |  | 
CN1C(=O)OC(C)(C)C1=O | inactive | inactive |  | inactive | inactive | inactive | inactive | inactive | inactive | inactive | inactive | inactive | inactive |  |  | inactive | inactive
CC1=C(CC=O)C(C)(C)CCC1 | inactive | inactive |  | inactive | inactive | inactive | inactive |  | inactive | inactive |  | inactive | inactive |  |  | inactive | inactive
CCC(=O)C1CC(C(C)C)CC=C1C (configuration not stated) | inactive | inactive |  | inactive | inactive | inactive | inactive | inactive | inactive | inactive | inactive | inactive | inactive |  |  | inactive | inactive
C=C1C[C@@]23CC[C@H]4[C@@](C)(CCC[C@@]4(C)C(=O)O[C@@H]4O[C@H](CO)[C@@H](O)[C@H](O)[C@H]4O)[C@@H]2CC[C@]1(O[C@@H]1O[C@H](CO)[C@@H](O)[C@H](O[C@@H]2O[C@H](CO)[C@@H](O)[C@H](O)[C@H]2O)[C@H]1O[C@@H]1O[C@H](CO)[C@@H](O)[C@H](O)[C@H]1O)C3 | inactive | inactive |  | inactive | inactive | inactive | inactive | inactive | inactive | inactive | inactive |  | inactive |  |  | inactive | inactive
Oc1cccc(Nc2ccccc2)c1 | inactive | inactive |  | inactive | inactive | inactive | inactive | inactive | inactive | inactive |  | inactive | inactive |  |  | inactive | inactive
CCCC(=O)C(=O)O | inactive | inactive |  | inactive | inactive | inactive | inactive | inactive | inactive | inactive | inactive | inactive | inactive |  |  | inactive | inactive
CC(=O)c1cc2ccccc2s1 | inactive | inactive |  | inactive | inactive | inactive | inactive | inactive | inactive | inactive | inactive |  | inactive |  |  | inactive | inactive
CN1CC(=O)N2[C@H](c3ccc4c(c3)OCO4)c3[nH]c4ccccc4c3C[C@@H]2C1=O | inactive | inactive |  | inactive | inactive | inactive | inactive |  | inactive | inactive | inactive |  | inactive |  |  | inactive | inactive
